# Source: PubChem BioAssay
# WRN helicase inh = inhibitors of human WRN helicase | Q14191 | WRN helicase unwinding, fluorescent forked duplex, kinetic | Potency, µM (doses to about 114 µM), without a hit: at the top dose activity change, negative = inhibition, hits mostly inhibitors | actives 0.46% (n = 360,000); note: potency is the fitted concentration of half-maximal effect; % is set by controls: 0 for no effect and ±100 for the full control effect; nearly all actives have a fitted effect of over 55% in size
# Target sequence (Q14191 whole entry, looked up): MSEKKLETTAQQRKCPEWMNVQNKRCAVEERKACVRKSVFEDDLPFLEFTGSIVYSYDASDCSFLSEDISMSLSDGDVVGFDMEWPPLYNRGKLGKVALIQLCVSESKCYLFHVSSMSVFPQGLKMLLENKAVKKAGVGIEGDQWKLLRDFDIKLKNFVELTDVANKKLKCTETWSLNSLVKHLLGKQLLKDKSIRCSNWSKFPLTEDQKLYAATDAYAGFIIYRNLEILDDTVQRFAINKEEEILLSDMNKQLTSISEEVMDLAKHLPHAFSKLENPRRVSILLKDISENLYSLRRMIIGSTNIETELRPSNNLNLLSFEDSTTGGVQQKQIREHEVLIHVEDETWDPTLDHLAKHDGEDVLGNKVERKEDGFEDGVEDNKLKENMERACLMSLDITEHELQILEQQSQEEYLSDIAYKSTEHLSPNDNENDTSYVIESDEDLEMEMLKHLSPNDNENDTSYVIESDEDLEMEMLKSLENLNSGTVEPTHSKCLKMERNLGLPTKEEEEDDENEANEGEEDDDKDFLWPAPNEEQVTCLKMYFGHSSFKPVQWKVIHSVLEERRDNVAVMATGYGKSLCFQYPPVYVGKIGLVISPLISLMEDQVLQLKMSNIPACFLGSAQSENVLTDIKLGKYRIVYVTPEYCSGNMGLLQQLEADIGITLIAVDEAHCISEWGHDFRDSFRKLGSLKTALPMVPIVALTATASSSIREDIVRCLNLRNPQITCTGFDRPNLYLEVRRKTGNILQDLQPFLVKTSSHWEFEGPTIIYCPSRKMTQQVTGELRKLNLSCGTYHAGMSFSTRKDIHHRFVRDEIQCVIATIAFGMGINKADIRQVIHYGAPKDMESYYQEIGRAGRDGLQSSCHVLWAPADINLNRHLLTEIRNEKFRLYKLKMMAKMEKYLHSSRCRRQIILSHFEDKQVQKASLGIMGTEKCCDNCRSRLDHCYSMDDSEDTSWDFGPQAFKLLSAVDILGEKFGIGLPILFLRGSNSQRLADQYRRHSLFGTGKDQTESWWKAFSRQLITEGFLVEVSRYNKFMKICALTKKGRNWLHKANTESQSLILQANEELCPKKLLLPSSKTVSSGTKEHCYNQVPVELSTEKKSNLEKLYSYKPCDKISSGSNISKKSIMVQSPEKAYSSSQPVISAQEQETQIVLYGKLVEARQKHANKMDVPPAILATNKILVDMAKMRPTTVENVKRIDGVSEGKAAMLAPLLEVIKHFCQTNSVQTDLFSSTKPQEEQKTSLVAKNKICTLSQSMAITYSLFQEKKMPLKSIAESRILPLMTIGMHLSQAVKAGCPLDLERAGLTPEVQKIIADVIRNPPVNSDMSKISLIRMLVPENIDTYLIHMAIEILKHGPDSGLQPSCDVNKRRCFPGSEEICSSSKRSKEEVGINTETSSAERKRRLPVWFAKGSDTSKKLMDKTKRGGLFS
#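 WRN at 20 nM final was preincubated with compound for 15 min at room temperature; reaction started with 100 nM forked duplex oligonucleotide carrying fluorophore and quencher plus 2 mM ATP (final). Unwinding followed kinetically by red fluorescence (ex 525/em 598 nm).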
# PI5P4K alpha inh = blocks human PI5P4K alpha kinase activity. PI5P4Kalpha enzyme, ADP-Glo luminescence, 60 min; active compounds read low. max response, %. actives 1.2% (n = 330,000). AID 652105; active = max response of -50% or lower; inconclusive = between -30% and -50%; inactive = -30% or higher; note: value at the top dose of about 77 µM; % is set by controls: 0 for no effect and ±100 for the full control effect
#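 Single end-point luminescence (ADP-Glo) quantified ADP from PI5P4Kalpha turnover; ATP 5 microM final, 1 h at RT, 0.1% CHAPS and 0.28 mM EGTA in HEPES pH 7.4.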
# POLI inh = blocks human DNA polymerase iota activity; Q9UNA4; Pol iota fluorescent replication assay, 10 min; Potency, µM (doses to about 115 µM), for inactives: at the highest dose activity, negative = inhibition, actives largely listed as inhibitors; actives 1% (n = 390,000); note: potency is the fitted concentration of half-maximal effect
#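 Fluorescent replication assay read twice, at 0 min and 10 min after adding 50 nM (final) substrate. Enzyme (10 nM) and compounds were first incubated 15 min at room temperature; enzyme-free buffer wells were negative controls.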
# POLB inh = DNA polymerase beta (human) inhibition. P06746. Pol beta primer extension/strand displacement, fluorescence kinetic. actives 1.3% (n = 340,000). Potency, µM (titrated, usually from 114 µM), for inactives: at the highest dose activity change, negative = inhibition, actives largely listed as inhibitors; note: potency is the fitted concentration of half-maximal effect; % is set by controls: 0 for no effect and ±100 for the full control effect
#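 Pol beta (10 nM) and compounds were preincubated 15 min at room temperature, then 50 nM substrate (final) started primer extension/strand displacement. Reads were taken at 0 and 10 min; concentration-response data were fitted to a four-parameter Hill equation.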
# Pol kappa inh-1 = blocks human DNA polymerase kappa activity; AID 588579; actives 0.53% (n = 400,000); purified Pol kappa, fluorescent DNA synthesis assay, 10 min; Potency, µM (series often up to 107 µM), for the others: top-dose activity, negative = inhibition, hits mostly inhibitors; Q9UBT6; note: potency is the fitted concentration of half-maximal effect; % is set by controls: 0 for no effect and ±100 for the full control effect
#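 Fluorescent qHTS in 1536-well format: enzyme (10 nM) and compound sat 15 min at room temperature before 50 nM substrate (final) was added. Signal taken at 0 and 10 min; no-enzyme buffer wells were negative controls.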
# Pol eta inh-1 = blocks human DNA polymerase eta activity | Q9Y253 | recombinant Pol eta, fluorescent DNA replication assay | Potency, µM (doses to about 114 µM), without a hit: at the top dose activity change, negative = inhibition, most hits filed as inhibitors | actives 1.2% (n = 390,000) | AID 588591; note: potency is the fitted concentration of half-maximal effect; % is set by controls: 0 for no effect and ±100 for the full control effect
#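 Fluorescent replication assay: 50 nM final substrate added after a 15 min room-temperature compound preincubation with 10 nM enzyme. Signal taken at 0 min and again at 10 min.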
# GALK confirm = galactokinase (human) inhibition, confirmation; shares compounds with Pol eta inh-1; purified GALK, Kinase-Glo ATP depletion luminescence; Potency, µM (doses to about 115 µM), for inactives: at the highest dose activity, negative = inhibition, hits mostly inhibitors; actives 70% (n = 150); AID 2015
# Redox cycling = generates H2O2 by redox cycling, flagging GALK artifacts. shares compounds with Pol eta inh-1. Phenol red-HRP H2O2 redox cycling, absorbance 600 nm. Potency, µM (highest dose often 115 µM), for inactives: at the highest dose activity change, negative = H2O2 signal, actives largely listed as inhibitors. actives 40% (n = 150). AID 2035
# HEK293 viability = HEK-293 cytotoxicity, GALK inhibitor secondary. shares compounds with Pol eta inh-1. HEK-293 viability, ATP luminescence (CellTiter-Glo), 24/48 h. Potency, µM (doses to about 46.1 µM), for inactives: at the top dose activity change, negative = cytotoxicity, usual class: inhibitors. actives 10% (n = 170). AID 2547; note: potency is the fitted concentration of half-maximal effect; % is set by controls: 0 for no effect and ±100 for the full control effect
# Pol kappa inh-2 = confirmation of human DNA polymerase kappa inhibitors; shares compounds with Pol eta inh-1; purified Pol-kappa, fluorescent strand-displacement substrate; Potency, µM, usual class: inhibitors; actives 76% (n = 920); note: potency is the fitted concentration of half-maximal effect
# Pol eta inh-2 = confirmation of human DNA polymerase eta inhibitors; Pol eta primer extension, TAMRA/BHQ fluorescence, 10 min; Potency, µM, most hits filed as inhibitors; shares compounds with Pol eta inh-1; actives 64% (n = 2,600); AID 720502; note: potency is the fitted concentration of half-maximal effect
# An asterisk follows results filed as active; ? = inconclusive; . = not tested or not shown; ! = not confirmed by another sample; [ ] = remark or other dose. Rows were chosen to be rich in hits. Some 2.8% of all compounds tested hit in one or more screens of this group. Unless noted, calls come from the whole dose curve; as a rule, active = well fitted curve in the direction sought with a large enough effect; inconclusive = small, poorly fitted or top-dose-only effect, or another doubt; inactive = no such curve, though single readings can be large; an effect the other way counts as inactive or inconclusive.
SMILES,WRN helicase inh,PI5P4K alpha inh,POLI inh,POLB inh,Pol kappa inh-1,Pol eta inh-1,Pol eta inh-2,others
COc1ccc(-n2c(NC(=O)c3ccco3)c(C#N)c3nc4ccccc4nc32)cc1,50µM*,-28,26%,-117%,-28%,20µM*,85*,Pol kappa inh-2=67*
CC(=O)c1ccc(Nc2nc3ccccc3nc2-n2nc(C)cc2C)cc1,.,.,16%,-16%,-10%,-12%,.,
O=c1[nH][nH]c2cc(=O)n(-c3ccc(Cl)cc3)nc12,?,-27,?,?,79µM*,?,?,Pol kappa inh-2=17*
CNC(=O)[C@@H]1CCC(=O)N1,-11%,9,0%,.,-20%,-9%,.,
O=C(O)c1[nH]c2ccc(Cl)cc2c1CC(=O)N1CCN(C(=O)c2ccco2)CC1,?,?,?,13µM*,50µM*,7.1µM*,30*,
CCC(CNc1cc(OC)cc2cccnc12)NC1CCCCC1 (stereo unspecified),3%,-7,?,?,-26%,-8%,.,GALK confirm=9.4µM*;Redox cycling=3.8µM*;HEK293 viability=-19%
N[C@@H](CCCP(=O)(O)O)C(=O)O,.,.,.,.,2%[19.4 µM],.,.,
COc1cc(Cl)c(C)cc1NC(=O)c1ccc2c(SCC(=O)O)c3c(nc2c1)CCCC3,-33%,-19,121%,20µM*!,-12%,50µM*!,?,Pol kappa inh-2=75*
COc1ccc(C/C(O)=C(\C#N)c2nc3ccccc3s2)cc1,-7%,.,32%,10%,-4%,-16%,.,GALK confirm=42µM*;Redox cycling=-3%;HEK293 viability=-9%
CCOC(=O)C1CCN(c2nc(N)c3c(N)nc(SCC(=O)O)cc3c2C#N)CC1,45µM*,-88*,25µM*,28µM*,35µM*,7.1µM*,.,GALK confirm=67µM*;Redox cycling=19µM*;HEK293 viability=-14%
Cc1cccc(/C=C2/Sc3ccc(C(=O)NCCN4CCCC4)cc3NC2=O)c1,-5%,-12,47%,?,-4%,-31%,.,
CC(C)S(=O)(=O)C1=NSC2=NC(=O)/C(=C\c3ccc(-c4cccc(C(=O)O)c4)o3)C(=N)N21,?,-104*,5.6µM*,32µM*,28µM*,7.9µM*,30*,Pol kappa inh-2=17*
Cc1cccc(OCC(=O)OCc2cc(=O)n3nc(-c4cccs4)sc3n2)c1,.,.,?,25µM*,?,?,?,
CCN(CC)c1ccc2c(c1)C(=O)N(C)C2=O,1%,-3,9%,-8%,1%,-17%,.,
CCN1C(=O)/C(=C\c2ccc(-c3ccc([N+](=O)[O-])cc3OC)o2)SC1=Nc1cccc(C(=O)O)c1,-12%[11.6 µM],-50*,?,?,-36%,28µM*,76*,
COc1cc(/C=C2\C(=N)N3N=C(S(=O)(=O)CC(C)C)SC3=NC2=O)ccc1OC(=O)c1ccco1,.,.,.,-22%,.,.,.,GALK confirm=27µM*;Redox cycling=-4%;HEK293 viability=3%
O=CNc1ccccc1,-2%,5,1%,.,-12%,-1%,.,
N#Cc1ccsc1NC(=O)COC(=O)CCS(=O)(=O)c1ccccc1,-13%[11.6 µM],-56*,?,.,?,32µM*,?,
O=C(O)CCN1CC2([N+](=O)[O-])C=CC(=O)C([N+](=O)[O-])(C1)C2CC(=O)c1ccccc1 (stereo unspecified),-18%[11.6 µM],-21,?,28µM*,?,18µM*,30*,Pol kappa inh-2=17*
CCS(=O)(=O)C1=NSC2=NC(=O)/C(=C\c3ccc(OS(=O)(=O)c4ccccc4)c(OC)c3)C(=N)N21,-21%,-67*,-13%,?,-7%,40µM*,.,GALK confirm=47µM*;Redox cycling=11%;HEK293 viability=-5%
O=C1/C(=C/c2cccnc2)CC/C1=C\c1cccnc1,7%,-11,12%,0%,-8%,-9%,.,
CCN1C(=O)N[C@@H](c2ccco2)C(C(=O)OC)=C1C,14%,1,?,.,-11%,-10%,.,
CC(C)Sc1ncc(Cl)c(C(=O)N(Cc2ccc(N(C)C)cc2)C2CCS(=O)(=O)C2)n1 (stereo unspecified),.,.,?,?,-22%,79µM*,?,Pol kappa inh-2=?
Cc1ccnc(SCC(=O)c2cccc([N+](=O)[O-])c2)n1,-7%,-6,19%,-1%,0%,-24%,.,
CN(C)CCCN(C(=O)c1cc2cc([N+](=O)[O-])ccc2s1)c1nc2cc3c(cc2s1)OCCO3,?,-69*,-10%,.,?,?,.,Pol kappa inh-2=60*
O=C(COC(=O)c1cccs1)NCc1ccccc1,2%,-1,2%,15%,6%,-11%,.,
c1ccc(-c2nc(NCc3cccnc3)c3oc4ccccc4c3n2)cc1,-22%,14,?,30%,-16%,-5%,.,
CC(=O)Nc1ccc(S(=O)(=O)N2CCN=C2SCc2ccc([N+](=O)[O-])cc2)cc1,-29%,-4,4%,-1%,-2%,-13%,.,
CCOc1ccc(Cl)cc1C(c1c(C)[nH][nH]c1=O)c1c(C)[nH][nH]c1=O,5%,1,?,7%,-3%,-18%,.,
S=c1[nH]nc(-c2n[nH]c3c2CCC3)n1/N=C/C=C/c1ccco1,?,-52*,?,40µM*,79µM*,25µM*,30*,
